Results on five compounds are retold here after PubChem BioAssay.

A short description of assay [1]: small molecules captured by biotinylated probe aFSTL3 – biochemical, small-molecule microarray, fluorescence 635/667, stem cell growth factor project, primary screen (AID 1064).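 Also: measures binding of the biotinylated anti-FSTL3 antibody to printed compounds.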 The conditions noted are these: higher = more signal.
Assay [2] can be described thus: binders from COS7 lysate, DM2A8 probe, primary screen, torsin A project, cell lysate, small-molecule microarray, fluorescence 635/667 (AID 1065). To be noted: higher = more signal, COS7 lysate expressing mutant human TOR1A.
Assay [3] can be described thus: small molecules captured by biotinylated probe aFGF2 – biochemical, small-molecule microarray, fluorescence 635/667, stem cell growth factor project, primary screen (AID 1067).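 Also: measures binding of biotinylated aFGF2 protein to printed compounds on slides; z-score merges feature fluorescence and signal-to-noise across triplicate slides.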 The conditions noted are these: higher = more signal.
Assay [4] is described as follows: small molecules captured by biotinylated probe aFGF10 – biochemical, small-molecule microarray, fluorescence 635/667, stem cell growth factor project, primary screen (AID 1071).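 Also: score merges 667 nm spot intensity and signal to noise from triplicate slides.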 The conditions noted are these: higher = more signal.
Assay [5] deals with Neurogenic locus notch homolog protein 2 (Homo sapiens) (UniProt Q04721). As to the kind of experiment: small molecules binding Notch2 protein – biochemical, small-molecule microarray, 635 nm fluorescence, stem cell growth factors, primary screen (AID 1073). To be noted: higher = more signal.
Chain of Neurogenic locus notch homolog protein 2 (Homo sapiens) (Q04721 whole entry, looked up, canonical isoform): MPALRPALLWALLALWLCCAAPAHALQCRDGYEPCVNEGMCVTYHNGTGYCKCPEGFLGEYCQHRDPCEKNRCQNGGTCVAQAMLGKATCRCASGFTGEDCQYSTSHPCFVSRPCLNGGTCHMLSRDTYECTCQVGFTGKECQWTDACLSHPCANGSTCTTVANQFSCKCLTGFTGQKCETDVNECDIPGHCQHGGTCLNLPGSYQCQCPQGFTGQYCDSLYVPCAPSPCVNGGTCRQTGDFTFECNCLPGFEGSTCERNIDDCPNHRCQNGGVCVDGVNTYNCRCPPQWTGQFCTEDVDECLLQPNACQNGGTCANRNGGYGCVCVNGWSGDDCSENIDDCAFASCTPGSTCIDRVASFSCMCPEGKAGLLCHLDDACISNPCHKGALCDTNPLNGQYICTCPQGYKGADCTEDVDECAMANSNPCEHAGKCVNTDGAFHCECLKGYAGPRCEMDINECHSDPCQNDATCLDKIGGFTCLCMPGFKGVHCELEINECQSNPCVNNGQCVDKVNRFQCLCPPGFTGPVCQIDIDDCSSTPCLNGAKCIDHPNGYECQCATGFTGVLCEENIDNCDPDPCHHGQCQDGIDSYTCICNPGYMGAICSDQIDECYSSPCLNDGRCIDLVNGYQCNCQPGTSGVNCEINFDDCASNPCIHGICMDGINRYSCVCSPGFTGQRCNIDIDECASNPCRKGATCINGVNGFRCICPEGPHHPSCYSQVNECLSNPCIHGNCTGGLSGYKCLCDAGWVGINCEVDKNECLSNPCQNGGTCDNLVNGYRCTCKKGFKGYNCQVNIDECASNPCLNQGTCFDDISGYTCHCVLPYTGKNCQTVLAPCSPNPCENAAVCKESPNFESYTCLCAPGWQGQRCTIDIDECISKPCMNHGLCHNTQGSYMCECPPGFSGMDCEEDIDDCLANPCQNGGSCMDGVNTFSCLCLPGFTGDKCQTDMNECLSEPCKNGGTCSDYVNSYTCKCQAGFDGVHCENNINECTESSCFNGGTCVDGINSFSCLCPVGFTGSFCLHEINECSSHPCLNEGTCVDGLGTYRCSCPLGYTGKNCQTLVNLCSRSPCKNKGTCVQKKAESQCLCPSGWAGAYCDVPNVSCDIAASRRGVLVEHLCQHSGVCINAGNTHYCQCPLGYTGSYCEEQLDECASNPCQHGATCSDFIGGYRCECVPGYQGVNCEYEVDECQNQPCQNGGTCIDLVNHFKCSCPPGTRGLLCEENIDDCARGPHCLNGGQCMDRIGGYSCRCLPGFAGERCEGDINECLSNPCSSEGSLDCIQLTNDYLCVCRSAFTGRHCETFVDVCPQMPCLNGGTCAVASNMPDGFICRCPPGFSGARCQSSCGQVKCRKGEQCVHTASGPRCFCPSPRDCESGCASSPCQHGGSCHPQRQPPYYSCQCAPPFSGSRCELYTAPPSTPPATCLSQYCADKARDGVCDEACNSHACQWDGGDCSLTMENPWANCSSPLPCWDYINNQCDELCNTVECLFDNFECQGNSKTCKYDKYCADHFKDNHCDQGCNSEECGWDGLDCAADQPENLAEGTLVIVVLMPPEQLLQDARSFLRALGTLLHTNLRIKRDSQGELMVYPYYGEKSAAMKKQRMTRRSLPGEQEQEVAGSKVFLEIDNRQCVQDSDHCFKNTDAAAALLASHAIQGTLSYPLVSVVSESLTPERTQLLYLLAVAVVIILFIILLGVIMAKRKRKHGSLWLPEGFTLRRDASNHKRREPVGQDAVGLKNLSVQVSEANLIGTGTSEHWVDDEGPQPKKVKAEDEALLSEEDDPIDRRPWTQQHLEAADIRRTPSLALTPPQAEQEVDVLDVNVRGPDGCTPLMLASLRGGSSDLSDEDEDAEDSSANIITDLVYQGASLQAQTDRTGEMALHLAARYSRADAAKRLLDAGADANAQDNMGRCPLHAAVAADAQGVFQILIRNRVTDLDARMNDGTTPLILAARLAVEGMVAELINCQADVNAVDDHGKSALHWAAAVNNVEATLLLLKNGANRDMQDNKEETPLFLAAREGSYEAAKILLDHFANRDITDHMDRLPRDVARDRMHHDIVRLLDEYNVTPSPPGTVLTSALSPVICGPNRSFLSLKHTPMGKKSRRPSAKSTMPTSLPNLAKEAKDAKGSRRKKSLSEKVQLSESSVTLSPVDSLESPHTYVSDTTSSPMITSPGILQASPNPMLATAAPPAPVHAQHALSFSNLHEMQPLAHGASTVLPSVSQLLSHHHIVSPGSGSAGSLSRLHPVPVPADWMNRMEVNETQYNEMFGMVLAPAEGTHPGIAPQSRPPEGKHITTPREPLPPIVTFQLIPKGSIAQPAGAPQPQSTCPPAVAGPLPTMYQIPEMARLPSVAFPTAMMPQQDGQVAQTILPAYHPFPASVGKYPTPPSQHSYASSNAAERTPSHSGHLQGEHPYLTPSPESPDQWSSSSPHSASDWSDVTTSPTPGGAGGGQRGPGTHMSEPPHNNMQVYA
The target of assay [6] is Pro-neuregulin-1, membrane-bound isoform (Homo sapiens) (UniProt Q02297). Description: small molecules binding neuregulin-1 protein – biochemical, small-molecule microarray, fluorescence 635/667, psychiatric disease protein project, primary screen (AID 1075).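 Also: score combines 667 nm spot fluorescence with signal to noise.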 The conditions noted are these: NRG1 binding, 635 nm fluorescence, higher = more signal.
Assay [7] concerns Neuregulin-1 EGF-like domain. Description: small molecules binding NRG1 EGF domain – biochemical, small-molecule microarray, 635 nm fluorescence, primary screen (AID 1081).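 Also: binding of the protein to compounds printed on small-molecule microarray slides.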 The conditions noted are these: higher = more signal.
The nature of assay [8]: FRG1 expression reporter modulators in myotubes – cell-based, C2C12 myotubes, firefly/Renilla luciferase, luminescence, FRG1 inhibition for FSHD, primary screen (AID 1084). To be noted: FRG1 promoter luciferase, higher = more signal, called active from +8 up or from −8 down.
Assay [9] can be described thus: small molecules captured by biotinylated probe aFST – biochemical, small-molecule microarray, fluorescence 635/667, stem cell growth factor project, primary screen (AID 1086).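 Also: score merges 667 nm fluorescence with signal-to-noise of each printed compound spot.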 The conditions noted are these: higher = more signal.
A short description of assay [10]: binders of probe aHhip on microarray, primary screen, stem cell growth factor project, biochemical, small-molecule microarray, fluorescence 635/667 (AID 1087).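 Also: score merges spot fluorescence at 667nm with spot signal to noise ratio.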 The conditions noted are these: higher = more signal.
Assay [11] concerns PRMT1 (protein arginine N-methyltransferase 1). As to the kind of experiment: small molecules binding arginine methyltransferase PRMT1 – biochemical, small-molecule microarray, 635 nm fluorescence, primary screen (AID 1088).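 Also: binding of Prmt1 protein to compounds spotted on small-molecule microarray slides.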 To be noted: higher = more signal.
Assay [12] in a line: growth effects on S. cerevisiae YJM789 – YJM789 clinical isolate, OD600, 24 h, basal, primary screen (AID 1089).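 Also: growth of clinical yeast isolate S. cerevisiae YJM 789 seeded 1000 cells per well; test concentration not given here.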 To be noted: higher = more signal, called active from +8 up or from −8 down.
The nature of assay [13]: S. pombe growth modifiers, basal conditions – strain 972, OD600, 24 h, no modulator, primary screen (AID 1090).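 Also: basal condition with compound alone and no growth modifier present; test concentration not given here.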 To be noted: S. pombe 972 growth, higher = more signal, called active from +8 up or from −8 down.
Assay [14] is described as follows: budding yeast growth modifiers under rapamycin – strain BY4716, OD600, 96 h, primary screen (AID 1091). Also: test concentration not given here. To be noted: S. cerevisiae BY4716 + rapamycin, higher = more signal, called active from +8 up or from −8 down.
For assay [15], the target named is Torsin-1A-interacting protein 2 (Homo sapiens) (UniProt Q8NFQ8). As to the kind of experiment: small molecules binding lysate-expressed LULL1 – cell lysate, human LULL1 lysate, 635/667 nm fluorescence, primary screen (AID 1092).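 Also: probe is lysate of COS7 cells overexpressing human LULL1; score merges per-feature 667 nm fluorescence with signal-to-noise.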 The conditions noted are these: small-molecule microarray, hLULL1 lysate binding, 635 nm fluorescence; higher = more signal.
Assay [16] can be described thus: optical density change of DRC41 E. coli – strain DRC41, OD650, 24 h, E. coli filamentation project, primary screen (AID 1093).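 Also: MC1000 strain lacking acrAB efflux and sulA so SOS filamentation is blocked; test concentration not given here.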 To be noted: E. coli DRC41 growth, higher = more signal, called active from +8 up or from −8 down.
Assay [17] in a line: probe aLefty2 binding to arrayed compounds – biochemical, biotinylated probe, 635/667 nm fluorescence, primary screen (AID 1094).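 Also: score merges spot fluorescence near 667 nm with spot signal-to-noise ratio.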 To be noted: small-molecule microarray, higher = more signal.
Assay [18] has as its system Noggin (protein binding on small-molecule microarray). As to the kind of experiment: small molecules binding Noggin protein – biochemical, 635/667 nm fluorescence, primary screen (AID 1095).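 Also: score merges 667 nm feature fluorescence with signal to noise over triplicate slides.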 To be noted: 635 nm fluorescence, higher = more signal.
The target in assay [19] is Neurogenic locus notch homolog protein 3 (Homo sapiens) (UniProt Q9UM47). As to the kind of experiment: small molecules binding NOTCH3 protein – biochemical, 635/667 nm fluorescence, primary screen (AID 1096). The conditions noted are these: small-molecule microarray, 635 nm fluorescence, higher = more signal.
Chain of Neurogenic locus notch homolog protein 3 (Homo sapiens) (Q9UM47 whole entry, looked up): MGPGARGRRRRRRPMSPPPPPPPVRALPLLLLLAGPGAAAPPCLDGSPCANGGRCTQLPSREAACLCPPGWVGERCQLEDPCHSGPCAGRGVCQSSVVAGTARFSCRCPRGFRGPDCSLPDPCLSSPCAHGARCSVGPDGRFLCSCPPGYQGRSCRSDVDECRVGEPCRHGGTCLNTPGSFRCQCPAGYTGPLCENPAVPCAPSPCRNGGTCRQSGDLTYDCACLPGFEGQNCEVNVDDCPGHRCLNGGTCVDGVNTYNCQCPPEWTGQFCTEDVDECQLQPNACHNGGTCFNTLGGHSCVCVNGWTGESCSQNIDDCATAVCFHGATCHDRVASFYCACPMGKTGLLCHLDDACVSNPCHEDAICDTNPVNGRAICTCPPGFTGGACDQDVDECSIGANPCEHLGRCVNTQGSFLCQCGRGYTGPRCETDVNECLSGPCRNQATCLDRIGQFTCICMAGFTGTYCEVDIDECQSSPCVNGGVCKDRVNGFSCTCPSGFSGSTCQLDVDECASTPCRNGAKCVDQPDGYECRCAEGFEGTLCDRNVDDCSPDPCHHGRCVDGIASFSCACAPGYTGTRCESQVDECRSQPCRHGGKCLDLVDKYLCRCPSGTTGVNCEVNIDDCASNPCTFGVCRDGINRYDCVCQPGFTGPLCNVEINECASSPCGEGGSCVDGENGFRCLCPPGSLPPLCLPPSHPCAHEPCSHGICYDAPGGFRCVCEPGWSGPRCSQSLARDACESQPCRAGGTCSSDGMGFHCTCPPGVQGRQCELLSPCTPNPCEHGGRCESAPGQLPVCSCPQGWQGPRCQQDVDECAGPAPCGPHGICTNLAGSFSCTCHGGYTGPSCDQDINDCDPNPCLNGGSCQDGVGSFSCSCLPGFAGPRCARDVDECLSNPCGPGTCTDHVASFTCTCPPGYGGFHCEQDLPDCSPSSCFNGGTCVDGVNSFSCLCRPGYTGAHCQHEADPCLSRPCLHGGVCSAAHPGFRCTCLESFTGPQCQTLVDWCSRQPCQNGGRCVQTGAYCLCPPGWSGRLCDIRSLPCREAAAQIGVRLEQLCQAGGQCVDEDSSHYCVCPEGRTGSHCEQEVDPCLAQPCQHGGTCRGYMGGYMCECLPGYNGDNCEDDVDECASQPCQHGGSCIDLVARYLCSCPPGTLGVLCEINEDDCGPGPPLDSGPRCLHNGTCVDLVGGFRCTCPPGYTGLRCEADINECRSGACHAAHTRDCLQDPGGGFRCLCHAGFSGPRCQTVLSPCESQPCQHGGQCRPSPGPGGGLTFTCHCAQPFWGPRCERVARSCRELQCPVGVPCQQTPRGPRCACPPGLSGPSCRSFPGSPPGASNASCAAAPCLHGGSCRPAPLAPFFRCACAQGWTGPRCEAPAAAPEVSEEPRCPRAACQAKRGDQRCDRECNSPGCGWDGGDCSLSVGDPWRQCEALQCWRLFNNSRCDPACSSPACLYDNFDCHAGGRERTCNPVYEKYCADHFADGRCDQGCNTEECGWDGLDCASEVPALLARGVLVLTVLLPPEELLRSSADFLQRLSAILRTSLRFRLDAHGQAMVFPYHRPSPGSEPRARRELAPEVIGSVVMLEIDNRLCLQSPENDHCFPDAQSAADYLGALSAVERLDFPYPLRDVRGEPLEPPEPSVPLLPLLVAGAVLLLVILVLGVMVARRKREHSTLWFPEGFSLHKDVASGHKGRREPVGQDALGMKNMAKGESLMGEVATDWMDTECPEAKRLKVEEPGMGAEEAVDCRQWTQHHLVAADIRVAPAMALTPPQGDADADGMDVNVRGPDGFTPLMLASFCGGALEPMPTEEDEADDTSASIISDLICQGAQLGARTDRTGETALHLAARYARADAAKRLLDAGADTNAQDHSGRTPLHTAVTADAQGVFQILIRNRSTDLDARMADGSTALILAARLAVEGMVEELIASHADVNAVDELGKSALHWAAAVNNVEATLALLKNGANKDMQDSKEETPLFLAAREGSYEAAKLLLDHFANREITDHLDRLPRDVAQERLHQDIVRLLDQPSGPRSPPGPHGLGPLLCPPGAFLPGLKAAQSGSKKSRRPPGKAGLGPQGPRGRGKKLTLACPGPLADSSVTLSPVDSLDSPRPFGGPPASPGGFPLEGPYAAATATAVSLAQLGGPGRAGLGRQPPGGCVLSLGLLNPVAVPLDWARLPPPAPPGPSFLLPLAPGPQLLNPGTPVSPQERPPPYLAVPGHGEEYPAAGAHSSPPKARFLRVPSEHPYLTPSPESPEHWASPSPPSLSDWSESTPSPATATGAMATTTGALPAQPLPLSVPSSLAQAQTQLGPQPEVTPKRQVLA
Assay [20] can be described thus: probe aEGFR binding to arrayed compounds – biochemical, biotinylated probe, 635/667 nm fluorescence, primary screen (AID 1097).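 Also: probe is a biotinylated anti-EGFR antibody binding compounds printed on slides; score combines fluorescence near 667 nm and signal to noise of each spot.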 The conditions noted are these: small-molecule microarray, higher = more signal.

Active and inactive are the calls of the source.

For the compound `COc1ccc([Si](C)(C)[C@H]2[C@H](CCO)O[C@@]3(C(=O)N(Cc4cccc(N5C(=O)c6ccccc6Oc6ccccc65)c4)c4ccccc43)[C@@H]2C)cc1`, the composite z-score was 0.115 in assay [1]; -0.672 in assay [2]; -0.0645 in assay [3]; 0.462 in assay [4]; 0.139 in assay [5]; 0.962 in [6]. The composite z-score in [7] is 1.02; in assay [9], -0.278; in assay [10] it was -0.132; in assay [11], 0.891; in assay [15] it was 1.51; in assay [17] it was -0.118. The composite z-score was -0.202 in assay [18], 0.451 in assay [19] and -0.108 in assay [20]. Further, the z-score in [8] is -1.19 (inactive); in [12] it was 2.14 (inactive); in assay [13] it was -0.506 (inactive); in assay [14], 23.1 (active); in [16] it was 1.03 (inactive).

`CC1CC/C=C\[C@H]2OC34C=CCN(c5ccc(Cl)cc5)C(=O)[C@H]3N(CCCCCCO)C(=O)[C@]4(C)C2C(=O)O1` (stereo not given in full): the composite z-score in assay [1] was -0.147; in assay [2], -0.965; in [3] it was -0.176; in assay [4] it was -0.219; in assay [5], -0.705; in [6] it was 0.639. The composite z-score in assay [7] was 1.52; in assay [9] it was -0.56; in [10], -0.204; in assay [11], -0.106; in assay [15], 0.995; in [17] it was -0.233. The composite z-score in [18] was -0.914; in assay [19], -0.277; in assay [20], -0.314. The z-score in assay [8] was 0.975 (inactive); in assay [12], -0.0412 (inactive); in assay [13], -0.884 (inactive); in assay [14], 0.187 (inactive); in assay [16] it was 0.206 (inactive).

In the case of `COC(=O)[C@@]1(Cc2ccc(F)cc2)[C@H]2c3cc(C(=O)N4CCCC4)n(Cc4cc(F)cc5c4OCOC5)c3C[C@H]2CN1C(=O)c1ccccc1`, the composite z-score in assay [1] was 0.653; in [2], -0.622; in [3] it was 0.13; in [4], 0.816; in [5] it was 1.75; in assay [6], 1.69. For the same compound, the composite z-score in assay [7] came out at 0.102; in assay [9], 1.56; in [10] it was 0.0759; in assay [11], 0.272; in assay [15], 0.423; in assay [17] it was 0.299. The composite z-score was 0.739 in assay [18], 1.12 in assay [19] and 0.36 in [20]. Also, the z-score in [8] was 0.869 (inactive); in [12] it was 0.494 (inactive); in assay [13], 1.57 (inactive); in assay [14] it was 3.33 (inactive); in assay [16], -0.0269 (inactive).

Regarding `O=C(NCCN1CCOCC1)[C@@H]1c2ccccc2C(=O)N(Cc2ccc(OC(F)(F)F)cc2)[C@H]1c1ccc(CO)cc1`, the composite z-score was 0.224 in assay [1]; 0.751 in assay [2]; -0.0531 in assay [3]; -0.315 in [4]; 0.0161 in [5]; -0.181 in assay [6]. In addition, the composite z-score in assay [7] was 0.569; in [9] it was -0.236; in assay [10], -0.0645; in assay [11], 1.19; in assay [15], 3.09; in assay [17], -0.0766. Also, the composite z-score in assay [18] is 0.0807; in [19], -0.0807; in assay [20] it was -0.126. Besides, the z-score in assay [8] was -1.39 (inactive); in [12] it was -1.58 (inactive); in [13], -0.748 (inactive); in assay [14] it was -0.846 (inactive); in assay [16] it was 0.0461 (inactive).

For `O=C1O[C@H](c2ccccc2)[C@H](c2ccccc2)N2[C@H]1[C@@H](C(=O)N1CCN(c3ncccn3)CC1)[C@]1(C(=O)Nc3ccc(C#CCCO)cc31)[C@H]2c1ccc(O)cc1`, the composite z-score in assay [1] is -0.153; in assay [2] it was -0.162; in assay [3], 0.0033; in assay [4], 0.597; in assay [5] it was 1.01; in assay [6] it was 1.71. Besides, the composite z-score was 0.979 in assay [7]; 0.0354 in [9]; 0.0373 in [10]; 0.738 in [11]; 2.92 in assay [15]; -0.0784 in assay [17]. Also, the figures for the composite z-score in assay [18], in [19] and in assay [20] were 0.283, 0.504 and -0.004, respectively. Besides, the z-score in assay [8] was 1.34 (inactive); in [12], 0.515 (inactive); in [13], -0.443 (inactive); in assay [14], 1.18 (inactive); in [16] it was -0.778 (inactive).
